From ChEMBL document CHEMBL3988442, “University of Dundee, Small-Polar-MMV Screening Library” (2021) come the findings set out here.

For some assays here: Potency and affinity values are given separately.

What all share (set-up): scale not given: direction of the effect not stated beside the values
Assay [1] concerns the target Protein translocase subunit SecA (Escherichia coli (strain K12)) (UniProt P10408). The experiment in a line: Assay to Identify E. coli SecA ATPase Inhibitors. The assay is classed as functional. As to conditions: 30 µM.
In assay [2] the target is T1, Ubiquitin-activating enzyme e1, putative (Leishmania donovani (strain BPK282A1)) (UniProt E9BSI1).
T1 sequence (whole entry): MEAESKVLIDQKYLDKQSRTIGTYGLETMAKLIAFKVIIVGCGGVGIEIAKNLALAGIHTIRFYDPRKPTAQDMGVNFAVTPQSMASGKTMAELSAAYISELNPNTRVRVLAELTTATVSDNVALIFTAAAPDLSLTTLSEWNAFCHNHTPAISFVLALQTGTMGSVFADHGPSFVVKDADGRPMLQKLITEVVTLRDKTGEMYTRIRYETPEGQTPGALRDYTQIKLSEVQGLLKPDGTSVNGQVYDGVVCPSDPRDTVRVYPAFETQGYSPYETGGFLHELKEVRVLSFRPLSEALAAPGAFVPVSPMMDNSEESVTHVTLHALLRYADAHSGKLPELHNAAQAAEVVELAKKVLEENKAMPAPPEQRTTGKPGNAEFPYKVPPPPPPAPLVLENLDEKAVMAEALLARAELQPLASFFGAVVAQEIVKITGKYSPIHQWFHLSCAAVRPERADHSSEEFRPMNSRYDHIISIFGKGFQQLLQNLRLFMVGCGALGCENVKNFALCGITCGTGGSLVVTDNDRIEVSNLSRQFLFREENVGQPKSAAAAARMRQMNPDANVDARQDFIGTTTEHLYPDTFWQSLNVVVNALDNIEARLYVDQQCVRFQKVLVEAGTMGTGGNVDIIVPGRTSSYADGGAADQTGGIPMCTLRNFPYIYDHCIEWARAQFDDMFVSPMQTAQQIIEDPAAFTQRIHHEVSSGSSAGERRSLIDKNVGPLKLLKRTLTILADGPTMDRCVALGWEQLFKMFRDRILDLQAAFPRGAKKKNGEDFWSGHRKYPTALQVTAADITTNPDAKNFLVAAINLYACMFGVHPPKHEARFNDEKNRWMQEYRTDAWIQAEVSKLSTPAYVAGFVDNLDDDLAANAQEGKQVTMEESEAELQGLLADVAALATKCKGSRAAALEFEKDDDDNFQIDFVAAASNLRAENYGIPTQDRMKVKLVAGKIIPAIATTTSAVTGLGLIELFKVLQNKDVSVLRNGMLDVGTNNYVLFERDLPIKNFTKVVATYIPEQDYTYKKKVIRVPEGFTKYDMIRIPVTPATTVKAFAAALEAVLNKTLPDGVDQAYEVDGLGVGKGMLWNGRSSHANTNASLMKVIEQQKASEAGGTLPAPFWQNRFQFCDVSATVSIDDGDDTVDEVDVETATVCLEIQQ
The experiment in a line: Leishmania donovani Ubiquitin Activating Enzyme (LdE1). Format: functional. As to conditions: 30 µM.

The target of assay [3] is T2, Aspartate--tRNA(Asp/Asn) ligase (Mycobacterium tuberculosis (strain ATCC 25618 / H37Rv)) (UniProt P9WFW3). Also: in the data most compounds retested in dose-response had high values.
T2 sequence (whole entry): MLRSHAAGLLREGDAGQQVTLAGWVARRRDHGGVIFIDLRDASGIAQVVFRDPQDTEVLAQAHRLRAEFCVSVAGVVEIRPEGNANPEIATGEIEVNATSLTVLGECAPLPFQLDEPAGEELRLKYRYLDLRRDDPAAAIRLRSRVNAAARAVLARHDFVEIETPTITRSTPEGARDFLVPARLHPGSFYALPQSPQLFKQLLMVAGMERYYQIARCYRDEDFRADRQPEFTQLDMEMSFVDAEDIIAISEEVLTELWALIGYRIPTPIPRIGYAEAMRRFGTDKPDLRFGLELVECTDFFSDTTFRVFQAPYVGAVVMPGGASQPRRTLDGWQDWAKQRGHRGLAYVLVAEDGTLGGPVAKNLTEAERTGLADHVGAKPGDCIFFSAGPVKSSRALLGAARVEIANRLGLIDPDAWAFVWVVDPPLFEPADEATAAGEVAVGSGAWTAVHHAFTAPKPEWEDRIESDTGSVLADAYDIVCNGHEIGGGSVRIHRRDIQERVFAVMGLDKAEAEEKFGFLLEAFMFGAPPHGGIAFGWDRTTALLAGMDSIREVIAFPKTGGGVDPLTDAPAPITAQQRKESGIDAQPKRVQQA
The experiment in a line: Assay for Asp RNA synthetase-1 from Mycobacterium tuberculosis. Format: functional. As to conditions: 30 µM.

The target in assay [4] is AMP-activated protein kinase, AMPK (Homo sapiens) (UniProt P54646+O43741+P54619+Q9UGJ0+Q9Y478+Q13131+Q9UGI9). The experiment in a line: AMP-dependent Kinase enzyme assay. An in vitro enzyme assay that detects ADP turnover that is directly proportional to AMPK activity. This uses naive AMPK that is activated during the assay with MK-8722. The assay is classed as functional. As to conditions: 30 µM.

Assay [5] addresses Sialic acid-binding Ig-like lectin 9 (Homo sapiens) (UniProt Q9Y336). As to the kind of experiment: Hs-Siglec9 ALPHAscreen SOP 20170721. To be noted: 10 µM. (In general: Bead proximity is the source of the signal in Alpha formats.)
The test system of a further assay is Trypanosoma cruzi. As to the kind of experiment: Trypanosoma cruzi phosphomannomutase and mannose-1-phosphate guanylyltransferase assay. The assay is classed as functional. To be noted: 10 µM.
Assay [6] concerns the target T3, Arginase-2, mitochondrial (Homo sapiens) (UniProt P78540).
T3 sequence (whole entry): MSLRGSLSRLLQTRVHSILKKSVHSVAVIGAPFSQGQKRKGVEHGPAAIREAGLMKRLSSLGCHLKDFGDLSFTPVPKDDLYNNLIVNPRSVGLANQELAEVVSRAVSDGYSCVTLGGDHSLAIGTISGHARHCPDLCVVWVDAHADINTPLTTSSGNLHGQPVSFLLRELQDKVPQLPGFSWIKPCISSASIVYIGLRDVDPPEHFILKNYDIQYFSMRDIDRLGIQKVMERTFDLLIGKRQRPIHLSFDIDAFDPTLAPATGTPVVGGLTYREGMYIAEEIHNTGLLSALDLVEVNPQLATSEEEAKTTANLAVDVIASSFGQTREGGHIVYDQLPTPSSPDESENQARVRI
As to the kind of experiment: in vitro enzyme assay to detect the production of urea directly proportional to the activity of Arginase II. Also: in the data most compounds retested in dose-response had high values. Format: functional. To be noted: 33.3 µM.

Assay [7] has as its target T4, Proteasome subunit beta (Trypanosoma cruzi) (UniProt O96673).
T4 sequence (whole entry): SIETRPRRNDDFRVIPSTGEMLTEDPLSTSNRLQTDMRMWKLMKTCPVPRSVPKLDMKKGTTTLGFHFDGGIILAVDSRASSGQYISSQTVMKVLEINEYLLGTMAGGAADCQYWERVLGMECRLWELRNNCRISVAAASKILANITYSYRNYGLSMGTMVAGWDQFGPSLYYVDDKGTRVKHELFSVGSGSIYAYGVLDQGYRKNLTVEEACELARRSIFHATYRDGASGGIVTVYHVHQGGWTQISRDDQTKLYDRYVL
As to the kind of experiment: Trypanosoma cruzi proteasome chymotrypsin-like activity (TcProtChymo) assay. Also: in the data most compounds retested in dose-response had high values. As to conditions: 9.37 µM. The assay is classed as functional.

For another assay, the species on record is Homo sapiens. As to the kind of experiment: To identify inhibition of the IFN signalling (Jak-Stat) pathway via expression of an eGFP reporter gene under the control of an IFN-stimulated response element (ISRE) containing MxA promoter. Format: functional. To be noted: 30 µM. For orientation: Reporter assays use an easily measured gene product as a stand-in for the process of interest.

Assay [8] has as its target Shiga toxin 2 (Escherichia coli O157:H7) (UniProt P09385+P09386). As to the kind of experiment: E. coli 0.157:H7 Shiga Toxin SOP - stx2 screening assay. Format: functional. To be noted: 30 µM.
Assay [9] concerns the target T5, Tyrosyl-tRNA synthetase, putative (Trypanosoma cruzi (strain CL Brener)) (UniProt Q4DSP6).
T5 sequence (whole entry): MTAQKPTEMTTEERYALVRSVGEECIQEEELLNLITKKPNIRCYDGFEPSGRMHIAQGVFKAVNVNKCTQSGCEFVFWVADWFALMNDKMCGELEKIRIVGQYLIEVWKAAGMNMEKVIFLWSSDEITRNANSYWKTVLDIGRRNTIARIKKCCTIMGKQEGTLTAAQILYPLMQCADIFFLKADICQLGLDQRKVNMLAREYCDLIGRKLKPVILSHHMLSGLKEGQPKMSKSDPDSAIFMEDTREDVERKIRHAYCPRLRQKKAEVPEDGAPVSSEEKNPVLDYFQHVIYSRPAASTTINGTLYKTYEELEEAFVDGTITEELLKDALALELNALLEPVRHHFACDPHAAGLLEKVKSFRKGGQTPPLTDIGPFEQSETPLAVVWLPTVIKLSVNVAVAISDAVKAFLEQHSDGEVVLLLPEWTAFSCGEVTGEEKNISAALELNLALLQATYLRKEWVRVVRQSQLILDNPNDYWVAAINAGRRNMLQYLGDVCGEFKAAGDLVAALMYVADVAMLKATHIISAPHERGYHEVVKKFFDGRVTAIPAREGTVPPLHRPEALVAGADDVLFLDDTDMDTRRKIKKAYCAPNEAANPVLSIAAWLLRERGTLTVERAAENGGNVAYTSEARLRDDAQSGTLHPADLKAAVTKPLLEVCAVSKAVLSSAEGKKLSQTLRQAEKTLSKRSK
As to the kind of experiment: Trypanosoma cruzi tyrosyl tRNA synthetase (TcYRS) _High Tyrosine SOP. Also: in the data most compounds retested in dose-response had high values. The assay is classed as functional. As to conditions: 30 µM.

Assay [10] has as its target T5, Tyrosyl-tRNA synthetase, putative (Trypanosoma cruzi (strain CL Brener)). The experiment in a line: Trypanosoma cruzi tyrosyl tRNA synthetase (TcYRS) SOP. The assay is classed as functional. As to conditions: 30 µM.
In assay [11] the target is Chromo domain-containing protein 1 (Saccharomyces cerevisiae (strain ATCC 204508 / S288c) (Baker's yeast)) (UniProt P32657). As to the kind of experiment: ScCHD-1 Enzyme Inhibition Assay. Also: in the data most compounds retested in dose-response had high values. To be noted: 30 µM. The assay is classed as functional.
Chain of Chromo domain-containing protein 1 (Saccharomyces cerevisiae (strain ATCC 204508 / S288c) (Baker's yeast)) (P32657 whole entry, the tested form may be a part): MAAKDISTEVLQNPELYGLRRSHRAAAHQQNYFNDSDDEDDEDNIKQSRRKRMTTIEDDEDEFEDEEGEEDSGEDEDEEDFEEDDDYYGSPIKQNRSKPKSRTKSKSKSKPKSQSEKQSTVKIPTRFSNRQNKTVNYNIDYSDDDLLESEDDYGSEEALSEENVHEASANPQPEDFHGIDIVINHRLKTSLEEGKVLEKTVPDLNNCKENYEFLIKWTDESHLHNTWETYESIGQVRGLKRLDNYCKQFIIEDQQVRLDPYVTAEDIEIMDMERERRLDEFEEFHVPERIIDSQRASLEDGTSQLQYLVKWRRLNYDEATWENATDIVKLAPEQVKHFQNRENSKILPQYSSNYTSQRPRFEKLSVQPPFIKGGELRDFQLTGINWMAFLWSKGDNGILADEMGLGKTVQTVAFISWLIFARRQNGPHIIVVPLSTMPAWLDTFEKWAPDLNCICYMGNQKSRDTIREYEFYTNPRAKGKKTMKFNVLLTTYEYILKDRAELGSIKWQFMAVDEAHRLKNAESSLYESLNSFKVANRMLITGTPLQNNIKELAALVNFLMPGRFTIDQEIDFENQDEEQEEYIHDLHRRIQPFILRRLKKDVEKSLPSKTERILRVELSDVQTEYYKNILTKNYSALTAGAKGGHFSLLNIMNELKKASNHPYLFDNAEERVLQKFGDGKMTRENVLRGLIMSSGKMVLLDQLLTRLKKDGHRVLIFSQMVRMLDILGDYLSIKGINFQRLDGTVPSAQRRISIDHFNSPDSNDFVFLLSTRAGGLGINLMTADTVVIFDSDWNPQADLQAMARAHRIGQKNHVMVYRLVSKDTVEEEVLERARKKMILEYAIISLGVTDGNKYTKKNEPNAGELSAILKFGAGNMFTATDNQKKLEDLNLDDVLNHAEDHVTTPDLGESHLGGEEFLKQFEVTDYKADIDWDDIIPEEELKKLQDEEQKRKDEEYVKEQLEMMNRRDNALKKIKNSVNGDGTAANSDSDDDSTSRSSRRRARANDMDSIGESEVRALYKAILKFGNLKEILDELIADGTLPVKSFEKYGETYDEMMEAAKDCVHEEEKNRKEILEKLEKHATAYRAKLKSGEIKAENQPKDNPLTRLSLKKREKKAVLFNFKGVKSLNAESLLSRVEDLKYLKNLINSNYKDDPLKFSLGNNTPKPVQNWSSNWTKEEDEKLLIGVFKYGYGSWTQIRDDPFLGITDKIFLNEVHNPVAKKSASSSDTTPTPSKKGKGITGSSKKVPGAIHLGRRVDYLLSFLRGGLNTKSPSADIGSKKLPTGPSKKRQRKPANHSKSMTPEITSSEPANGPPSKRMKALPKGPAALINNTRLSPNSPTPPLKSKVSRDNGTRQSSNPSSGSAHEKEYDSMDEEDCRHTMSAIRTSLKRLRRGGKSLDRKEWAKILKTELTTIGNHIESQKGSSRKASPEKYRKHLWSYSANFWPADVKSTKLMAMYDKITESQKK

Chain of Protein translocase subunit SecA (Escherichia coli (strain K12)) (P10408 whole entry): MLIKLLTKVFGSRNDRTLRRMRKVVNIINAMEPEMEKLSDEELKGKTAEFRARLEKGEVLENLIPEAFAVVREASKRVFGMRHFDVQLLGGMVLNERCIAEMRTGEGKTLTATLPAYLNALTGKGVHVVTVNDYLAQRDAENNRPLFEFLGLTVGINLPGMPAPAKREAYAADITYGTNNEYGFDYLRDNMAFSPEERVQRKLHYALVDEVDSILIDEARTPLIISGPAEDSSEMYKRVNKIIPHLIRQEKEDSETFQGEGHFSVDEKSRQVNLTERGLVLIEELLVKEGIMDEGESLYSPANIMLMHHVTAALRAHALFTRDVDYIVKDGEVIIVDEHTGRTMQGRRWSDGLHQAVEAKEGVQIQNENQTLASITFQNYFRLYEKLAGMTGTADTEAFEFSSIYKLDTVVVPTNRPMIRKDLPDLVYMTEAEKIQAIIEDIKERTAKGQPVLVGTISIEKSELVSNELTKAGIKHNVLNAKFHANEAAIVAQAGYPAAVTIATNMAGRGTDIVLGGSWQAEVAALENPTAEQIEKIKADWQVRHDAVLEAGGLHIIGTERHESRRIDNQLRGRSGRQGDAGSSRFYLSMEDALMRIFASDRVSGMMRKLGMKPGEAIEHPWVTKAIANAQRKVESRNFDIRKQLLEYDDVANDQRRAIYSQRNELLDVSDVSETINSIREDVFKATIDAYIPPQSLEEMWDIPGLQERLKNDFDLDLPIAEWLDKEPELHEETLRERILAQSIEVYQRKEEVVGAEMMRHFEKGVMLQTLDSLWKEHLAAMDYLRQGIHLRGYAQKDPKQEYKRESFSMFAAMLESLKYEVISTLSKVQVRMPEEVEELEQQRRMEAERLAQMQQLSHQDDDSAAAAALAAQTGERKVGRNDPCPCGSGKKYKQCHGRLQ
Chain of Sialic acid-binding Ig-like lectin 9 (Homo sapiens) (Q9Y336 whole entry): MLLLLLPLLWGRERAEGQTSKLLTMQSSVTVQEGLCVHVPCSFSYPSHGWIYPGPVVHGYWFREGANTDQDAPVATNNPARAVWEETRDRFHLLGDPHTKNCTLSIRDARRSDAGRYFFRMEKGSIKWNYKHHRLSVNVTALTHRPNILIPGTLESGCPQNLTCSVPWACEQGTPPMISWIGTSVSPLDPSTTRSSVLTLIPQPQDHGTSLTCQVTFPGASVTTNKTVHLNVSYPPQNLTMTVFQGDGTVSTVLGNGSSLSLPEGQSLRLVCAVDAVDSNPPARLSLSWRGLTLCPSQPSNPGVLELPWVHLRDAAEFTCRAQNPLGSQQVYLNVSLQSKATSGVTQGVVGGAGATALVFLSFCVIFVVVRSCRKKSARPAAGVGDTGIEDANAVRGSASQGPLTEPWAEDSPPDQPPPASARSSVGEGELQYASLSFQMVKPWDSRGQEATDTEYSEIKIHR

Turning to `COc1cccc(CNC(C)Cn2cccn2)c1OC` (stereo not given), the Percent Effect in assay [1] is -0.666%; in assay [2], 2.6%; in assay [3], 6.86%; in assay [4], 1.22%; in [5] it was 3.25%; with Trypanosoma cruzi it was -0.749%. Besides, the Percent Effect in [6] turned out to be 1.42%; in assay [7] it was 2.37%; in the assay listed under Homo sapiens, 7.27%; in assay [8], 0.638%; in assay [9], 1.94%; in assay [10], 0%. Moreover, the Percent Effect in [11] is -2.46%.

On to `O=C(NCC1CC1)[C@H]1C[C@@H]2[C@@H](C1)OCCN2Cc1cccnc1`, for which the Percent Effect in assay [1] is -2.08%; in assay [2] it was -5.33%; in assay [3], -0.291%; in [4] it was 6.97%; in assay [5] it was 0.812%; in the assay on Trypanosoma cruzi, -1.93%. For the same compound, the Percent Effect in [6] is -52.5%; in assay [7] it was -2.73%; in the assay filed under Homo sapiens it was 9.72%; in assay [8], -7.08%; in assay [9], -1.04%; in assay [10], -5%. The Percent Effect in assay [11] was determined as 4.12%.

`CCS(=O)(=O)N[C@@H]1CN(Cc2cc(C)on2)C[C@@H]2CCCO[C@@H]21`: the Percent Effect was -5.04% in assay [1]; 8.11% in [2]; 4.25% in assay [3]; 0.656% in [4]; 19% in assay [5]; 1.66% in the assay with Trypanosoma cruzi. For the same compound, the Percent Effect is 4.71% in assay [6]; 6.27% in assay [7]; -3.3% in the assay listed under Homo sapiens; 1.95% in assay [8]; 6.45% in [9]; 18.5% in assay [10]. Further, the Percent Effect in assay [11] is -4.16%.

Regarding `c1csc(CN2CC[C@H]3C[C@H](c4ccncn4)O[C@@H]3C2)c1`, the Percent Effect in [1] was 2.89%; in assay [2] it was 13%; in [3], 2.7%; in [4], 9.99%; in assay [5], -6.78%; with Trypanosoma cruzi, -7.99%. Moreover, the Percent Effect in assay [6] is 5.81%; in assay [7], 19.7%; in the assay filed under Homo sapiens it was 13.8%; in [8], -7.55%; in assay [9] it was 2.12%; in assay [10], 6.41%. The Percent Effect in assay [11] was -8.13%.

For `Cc1cnc(N2CCCC3(CCCN(C)C3)C2)nc1` (stereo not given), the Percent Effect is -4.89% in assay [1]; 0% in assay [2]; -0.912% in assay [3]; 0.0306% in [4]; 4.33% in assay [5]; 3.37% in the assay with Trypanosoma cruzi. The Percent Effect was -6.79% in [6]; 8.82% in [7]; -22.4% in the assay listed under Homo sapiens; 7.25% in assay [8]; -2.08% in assay [9]; 8.64% in assay [10]. For the same compound, the Percent Effect in [11] was -5.6%.
